Experimental data as given in the supplement of paper PMC12645437, “Orthogonal IMiD-Degron Pairs Induce Selective Protein Degradation in Cells” (ACS Chemical Biology, 2025).
In all, about 8,300 sequences were measured (“log2 fold change of degron read counts, EGFP-low vs EGFP+ sorted cells (limma voom), compound-induced degradation”: median about -1.1, highest 2% from about 3.2 on). Shown is part of a subset that was picked to be rich in the highest values.

Target: T1, CRBN, Q96SW2
T1 chain: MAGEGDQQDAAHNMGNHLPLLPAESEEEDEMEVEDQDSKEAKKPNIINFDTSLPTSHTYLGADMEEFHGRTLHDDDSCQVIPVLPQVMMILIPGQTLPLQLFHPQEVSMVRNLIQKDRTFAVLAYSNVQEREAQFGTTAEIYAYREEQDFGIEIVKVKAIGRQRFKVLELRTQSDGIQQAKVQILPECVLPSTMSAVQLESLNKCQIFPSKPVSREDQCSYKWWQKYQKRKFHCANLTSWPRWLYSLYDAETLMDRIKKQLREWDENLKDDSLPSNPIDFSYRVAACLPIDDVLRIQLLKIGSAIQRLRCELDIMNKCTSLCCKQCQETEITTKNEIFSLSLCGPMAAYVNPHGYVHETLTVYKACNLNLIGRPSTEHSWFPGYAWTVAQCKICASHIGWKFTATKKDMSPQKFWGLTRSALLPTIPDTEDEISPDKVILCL
Test: log2 fold change of degron read counts, EGFP-low vs EGFP+ sorted cells (limma voom), compound-induced degradation; higher = more compound-induced degradation of the degron-EGFP fusion; degrons are variants of IKZF1/3 zinc finger 2; compound dose not given here
Conditions: Jurkat, 18 h

[1] = compound: compound 19 (5-tert-butyl-thalidomide)
[2] = compound: compound 22 (5-morpholino-thalidomide)
[3] = compound: compound 33 (diphenyl IMiD analogue)
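Further: pooled lentiviral library of zinc finger degron-EGFP fusions in mCherry-positive Jurkat cells, FACS-sorted after compound exposure, with degron abundance counted by next-generation sequencing.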

Sequence	log2 fold change of degron read counts [1]	log2 fold change of degron read counts [2]	log2 fold change of degron read counts [3]	log2 fold change of degron read counts (compound: thalidomide)
LGCNQCGFSCTQKGNLLRHIKL [46L_47G_49N_50Q_52G_53F_54S_55C_67L_, Q9UKT9]	-1.87	-2.27	-1.97	-1.71
FHCNQCGHDFTQKGNLLRHIKL [46F_47H_49N_50Q_52G_53H_54D_55F_67L_, Q9UKT9]	-2.36	-2.92	-3.64	-3.18
FRCPICGRKFTQKGNLLRHIKL [46F_47R_49P_50I_52G_53R_54K_55F_67L_, Q9UKT9]	-1.49	-0.504	0.233	0.803
FICNQCGRHFTQKGNLLRHIKL [46F_47I_49N_50Q_52G_53R_54H_55F_67L_, Q9UKT9]	-2.53	-2.91	-2.85	-2.39
FRCDQCGAQFTQKGNLLRHIKL [46F_47R_49D_50Q_52G_53A_54Q_55F_67L_, Q9UKT9]	-2.54	-2.73	-1.77	-2.38
FMCEQCGASFTQKGNLLRHIKL [46F_47M_49E_50Q_52G_53A_54S_55F_67L_, Q9UKT9]	-1.6	-1.45	1.54	-0.529
FWCNQCGRCFTQKGNLLRHIKL [46F_47W_49N_50Q_52G_53R_54C_55F_67L_, Q9UKT9]	-1.48	-2.02	-1.83	-1.5
LGCEICGFICTQKGNLLRHIKL [46L_47G_49E_50I_52G_53F_54I_55C_67L_, Q9UKT9]	0.761	-0.0429	-0.436	-0.337
